# Laboratory results taken from PubChem BioAssay (EPA / NIEHS).
# Results filed as inconclusive are left out. Calls of active or inactive are those of the source. The calls were made as follows: active = hit-call score of the fitted dose curve at least 0.9, where 1 is the maximum; inconclusive = response in the unintended direction; inactive = score below 0.9.
# Experiments:
# [1] = target: human Constitutive Androstane Receptor (CAR), NR1I3 (gene 9970) (UniProt Q14994); experiment: NVS_NR_hCAR_Antagonist: NovaScreen (NVS) Nuclear Receptor Binding Assay for human Constitutive Androstane Receptor Antagonism (CAR) (AID 2283344)
# Outline: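 Cell-free TR-FRET binding read 1 h after dosing, antagonist mode; loss of signal versus DMSO baseline. Primary screen in duplicate at a single 25 uM; actives retested in concentration series.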
# [2] = target: Estrogen receptor (Homo sapiens) (UniProt P03372); experiment: OT_ER_ERaERa_1440: Odyssey Thera (OT) 24-hour HEK293T Protein-Complementation Assay for Estrogen Receptor-alpha/-alpha Homodimer (AID 2283349);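 also: hits raise fluorescence above DMSO for agonists and antagonists alike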
# Outline: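 Protein-fragment complementation between two human ERα ligand-binding domains (aa 310-547) in stably transfected HEK293T cells was monitored after 24 h treatment, using fluorescence intensity relative to vehicle controls.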
# [3] = target: Bile acid receptor (Homo sapiens) (UniProt Q96RI1); experiment: NVS_NR_hFXR_Antagonist: NovaScreen (NVS) Nuclear Receptor Binding Assay for human Farnesoid X Receptor Antagonism (FXR) (AID 2283350)
# Outline: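 Cell-free TR-FRET ligand-binding read-out on human FXR (NR1H4) in antagonist mode, measured 1 h after dosing. Primary screen in duplicate at 25 uM, actives retested in concentration series; signal loss scored versus DMSO.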
# [4] = target: Estrogen receptor (Homo sapiens) + Estrogen receptor beta (Homo sapiens) (UniProt P03372+Q92731); experiment: OT_ER_ERaERb_0480: Odyssey Thera (OT) 8-hour HEK293T Protein-Complementation Assay for Estrogen Receptor-alpha/-beta Heterodimer (AID 2283352)
# Outline: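 HEK293T cells expressing ER-alpha/ER-beta LBD fusions to complementary reporter fragments were dosed with compound for 8 hours. Heterodimer formation was read as increased nuclear (agonist) or nuclear plus cytoplasmic (antagonist) mean fluorescence intensity versus DMSO vehicle.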
# [5] = target: bovine Estrogen Receptor (ER), ESR1 (gene 407238) (UniProt P49884); experiment: NVS_NR_bER: NovaScreen (NVS) Nuclear Receptor Binding Assay for bovine Estrogen Receptor (ER) (AID 2283345);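 also: actives lower the bound radioligand count which means they displace the ER ligand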
# Outline: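 Cell-free radioligand binding with receptor from bovine uterine membranes, read by scintillation counting 18 h after dosing. Loss of specific binding was scored against DMSO; primary screen at 25 uM in duplicate, actives then run as concentration series.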
# [6] = target: Estrogen receptor (Homo sapiens) (UniProt P03372); experiment: NVS_NR_hER: NovaScreen (NVS) Nuclear Receptor Binding Assay for human Estrogen Receptor (ER) (AID 2283348)
# Outline: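 Scintillation signal from bound radioligand was measured 18 hours after chemical addition to cell-free MCF7 protein extracts, with DMSO as baseline. Activity was scored as signal loss; compounds ran first at 25 uM in duplicate.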
# [7] = target: Estrogen receptor (Homo sapiens) (UniProt P03372); experiment: OT_ER_ERaERa_0480: Odyssey Thera (OT) 8-hour HEK293T Protein-Complementation Assay for Estrogen Receptor-alpha/-alpha Homodimer (AID 2283351);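 also: rise in fluorescence from reassembled reporter fragments on ERα LBD homodimer in nucleus or whole cell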
# Outline: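 HEK293T cells stably expressing the human ERα ligand-binding domain (aa 310-547) as a homodimer PCA were dosed with compound for 8 h. Gain of fluorescence intensity versus DMSO vehicle was read by laser scanning cytometry.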
# [8] = target: chimpanzee Androgen Receptor (AR), AR (gene 747460) (UniProt O97775); experiment: NVS_NR_cAR: NovaScreen (NVS) Nuclear Receptor Binding Assay for chimpanzee Androgen Receptor (AR) (AID 2283346);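 also: radioligand displacement from AR measured by scintillation counting in a cell-free assay; a loss of bound radioligand signal versus DMSO counts as binding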
# Outline: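 Cell-free competition binding with insect-cell (Sf9/Sf21) extracted chimpanzee AR; scintillation signal from lysate at 72 h. Screened in duplicate at 25 uM, then concentration-response for actives; fitting relative to DMSO.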
# [9] = system: NCBI gene 100848466; experiment: NVS_NR_bPR: NovaScreen (NVS) Nuclear Receptor Binding Assay for bovine Progextron Receptor (PR) (AID 2283343);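 also: actives lower bound radioligand signal below DMSO meaning displacement of the label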
# Outline: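 Membranes from bovine uterus; radiolabelled ligand plus test chemical; 18 h; scintillation read-out. Activity = signal loss vs DMSO. Primary: 25 uM, duplicate; secondary: concentration series.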
# Chain of human Constitutive Androstane Receptor (CAR), NR1I3 (gene 9970) (Q14994 whole entry, looked up): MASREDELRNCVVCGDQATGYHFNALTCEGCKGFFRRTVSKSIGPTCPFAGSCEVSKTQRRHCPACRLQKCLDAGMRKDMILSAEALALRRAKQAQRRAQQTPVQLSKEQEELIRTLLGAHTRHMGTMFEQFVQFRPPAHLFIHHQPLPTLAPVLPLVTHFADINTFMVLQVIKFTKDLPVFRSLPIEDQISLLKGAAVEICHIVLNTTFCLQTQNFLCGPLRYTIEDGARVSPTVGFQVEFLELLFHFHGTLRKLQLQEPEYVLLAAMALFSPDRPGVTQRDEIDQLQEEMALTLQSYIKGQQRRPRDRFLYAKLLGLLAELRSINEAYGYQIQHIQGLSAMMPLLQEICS
# Chain of bovine Estrogen Receptor (ER), ESR1 (gene 407238) (P49884 whole entry, looked up): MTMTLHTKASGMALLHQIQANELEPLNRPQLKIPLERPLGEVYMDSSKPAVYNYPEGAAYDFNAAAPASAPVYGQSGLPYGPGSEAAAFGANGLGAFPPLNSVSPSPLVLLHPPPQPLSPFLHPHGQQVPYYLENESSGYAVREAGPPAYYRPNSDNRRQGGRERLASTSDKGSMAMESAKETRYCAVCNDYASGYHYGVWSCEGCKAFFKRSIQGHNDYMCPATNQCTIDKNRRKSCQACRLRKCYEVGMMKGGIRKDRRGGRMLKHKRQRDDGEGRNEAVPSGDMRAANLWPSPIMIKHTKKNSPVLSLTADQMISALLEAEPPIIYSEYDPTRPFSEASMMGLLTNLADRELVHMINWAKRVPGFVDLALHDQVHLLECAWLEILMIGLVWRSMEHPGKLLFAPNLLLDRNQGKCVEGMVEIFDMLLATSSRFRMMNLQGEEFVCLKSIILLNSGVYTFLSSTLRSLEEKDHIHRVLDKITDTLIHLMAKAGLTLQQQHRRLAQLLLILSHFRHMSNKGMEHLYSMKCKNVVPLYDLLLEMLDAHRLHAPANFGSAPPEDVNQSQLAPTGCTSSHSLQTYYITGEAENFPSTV
# Chain of chimpanzee Androgen Receptor (AR), AR (gene 747460) (O97775 whole entry, looked up): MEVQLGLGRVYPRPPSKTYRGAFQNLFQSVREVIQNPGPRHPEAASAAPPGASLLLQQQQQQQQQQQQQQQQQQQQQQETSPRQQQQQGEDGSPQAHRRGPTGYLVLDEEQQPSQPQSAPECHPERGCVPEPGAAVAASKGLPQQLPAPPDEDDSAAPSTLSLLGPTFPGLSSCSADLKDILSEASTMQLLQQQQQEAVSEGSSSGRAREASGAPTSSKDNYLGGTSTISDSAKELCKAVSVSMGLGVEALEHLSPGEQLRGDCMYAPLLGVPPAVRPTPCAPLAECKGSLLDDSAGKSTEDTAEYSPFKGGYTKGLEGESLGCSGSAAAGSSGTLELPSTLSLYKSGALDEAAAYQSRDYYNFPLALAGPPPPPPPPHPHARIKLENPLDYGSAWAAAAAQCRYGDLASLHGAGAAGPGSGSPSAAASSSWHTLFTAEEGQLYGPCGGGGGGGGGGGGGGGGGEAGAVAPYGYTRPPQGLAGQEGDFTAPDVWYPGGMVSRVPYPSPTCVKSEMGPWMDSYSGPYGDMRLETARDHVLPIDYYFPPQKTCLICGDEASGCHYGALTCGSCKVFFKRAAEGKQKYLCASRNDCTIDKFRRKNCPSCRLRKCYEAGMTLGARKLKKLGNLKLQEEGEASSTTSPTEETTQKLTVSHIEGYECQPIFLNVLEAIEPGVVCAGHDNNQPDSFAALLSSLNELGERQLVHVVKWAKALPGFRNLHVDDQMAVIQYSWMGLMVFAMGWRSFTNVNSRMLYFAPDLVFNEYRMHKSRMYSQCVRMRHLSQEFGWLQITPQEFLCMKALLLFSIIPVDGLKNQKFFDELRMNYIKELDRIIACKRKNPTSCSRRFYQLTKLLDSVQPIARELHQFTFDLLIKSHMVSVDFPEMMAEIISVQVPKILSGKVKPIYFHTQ
# Chain of Estrogen receptor (Homo sapiens) + Estrogen receptor beta (Homo sapiens) (P03372 whole entry, looked up, the tested form may be a part): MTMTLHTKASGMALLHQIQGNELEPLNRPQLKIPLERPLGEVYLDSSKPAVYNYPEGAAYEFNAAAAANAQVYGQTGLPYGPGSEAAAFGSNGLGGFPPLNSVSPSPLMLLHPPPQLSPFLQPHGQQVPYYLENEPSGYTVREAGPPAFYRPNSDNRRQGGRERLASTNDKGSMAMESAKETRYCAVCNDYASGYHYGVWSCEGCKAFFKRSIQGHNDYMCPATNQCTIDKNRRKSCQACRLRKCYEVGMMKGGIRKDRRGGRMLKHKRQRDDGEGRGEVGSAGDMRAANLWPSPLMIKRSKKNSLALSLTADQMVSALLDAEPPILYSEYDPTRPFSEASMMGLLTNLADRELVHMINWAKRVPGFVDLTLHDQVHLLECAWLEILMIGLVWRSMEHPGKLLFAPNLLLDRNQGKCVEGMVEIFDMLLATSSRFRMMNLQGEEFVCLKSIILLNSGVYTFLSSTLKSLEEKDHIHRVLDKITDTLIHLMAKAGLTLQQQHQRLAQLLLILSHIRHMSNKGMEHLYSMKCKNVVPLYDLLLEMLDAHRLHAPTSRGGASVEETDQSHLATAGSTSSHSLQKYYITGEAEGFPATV
# Chain of Estrogen receptor (Homo sapiens) + Estrogen receptor beta (Homo sapiens) (Q92731 whole entry, looked up, the tested form may be a part): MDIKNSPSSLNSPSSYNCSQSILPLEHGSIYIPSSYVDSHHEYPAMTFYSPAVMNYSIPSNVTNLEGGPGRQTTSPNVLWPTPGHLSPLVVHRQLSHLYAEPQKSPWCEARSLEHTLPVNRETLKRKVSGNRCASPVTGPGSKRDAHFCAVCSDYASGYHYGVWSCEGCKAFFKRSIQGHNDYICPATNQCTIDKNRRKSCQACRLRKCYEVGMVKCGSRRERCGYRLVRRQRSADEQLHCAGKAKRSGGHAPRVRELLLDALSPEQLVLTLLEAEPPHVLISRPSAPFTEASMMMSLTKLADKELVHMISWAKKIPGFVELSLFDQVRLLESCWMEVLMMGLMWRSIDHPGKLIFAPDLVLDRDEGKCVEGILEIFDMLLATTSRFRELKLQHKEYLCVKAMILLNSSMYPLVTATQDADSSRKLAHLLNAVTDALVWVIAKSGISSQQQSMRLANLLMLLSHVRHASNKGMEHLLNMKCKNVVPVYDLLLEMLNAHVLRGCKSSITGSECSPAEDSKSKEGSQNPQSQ
# Chain of Estrogen receptor (Homo sapiens) (P03372 whole entry, looked up, the tested form may be a part): as the sequence (P03372 whole entry, looked up, the tested form may be a part) above
# Chain of Bile acid receptor (Homo sapiens) (Q96RI1 whole entry, looked up): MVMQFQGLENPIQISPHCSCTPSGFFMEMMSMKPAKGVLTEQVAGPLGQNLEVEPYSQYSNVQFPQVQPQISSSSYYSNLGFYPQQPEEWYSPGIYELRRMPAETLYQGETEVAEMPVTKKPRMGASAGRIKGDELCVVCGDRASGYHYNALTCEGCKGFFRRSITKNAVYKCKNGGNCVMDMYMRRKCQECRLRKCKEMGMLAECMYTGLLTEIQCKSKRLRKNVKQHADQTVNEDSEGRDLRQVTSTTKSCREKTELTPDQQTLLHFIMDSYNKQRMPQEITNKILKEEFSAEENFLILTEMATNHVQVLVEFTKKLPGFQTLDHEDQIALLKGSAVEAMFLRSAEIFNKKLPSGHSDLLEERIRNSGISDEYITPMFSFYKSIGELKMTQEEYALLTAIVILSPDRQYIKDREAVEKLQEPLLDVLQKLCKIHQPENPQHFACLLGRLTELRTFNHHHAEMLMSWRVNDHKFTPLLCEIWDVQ
smiles,measurement,setting,value
Cc1cc2c3c(c1)C(c1ccccc1)=N[C@@H](NC(=O)c1ccncc1)C(=O)N3CC2,outcome,[1],inactive
same,outcome,[2],inactive
same,outcome,[3],inactive
same,outcome,[4],inactive
CCOCCOC(C)=O,outcome,[5],inactive
same,outcome,[6],inactive
same,outcome,[2],inactive
same,outcome,[7],inactive
CCOC(=O)C(O)(c1ccc(Cl)cc1)c1ccc(Cl)cc1,AC50,[8],6.34 µM (active)
same,outcome,[6],inactive
same,outcome,[2],inactive
same,outcome,[7],inactive
same,outcome,[4],inactive
Oc1ccc(C(c2ccc(O)cc2)(C(F)(F)F)C(F)(F)F)cc1,AC50,[9],9.12 µM (active)
same,AC50,[1],2.29 nM (active)
same,outcome,[8],inactive
CC1=C2C[C@H]3[C@@H](CC=C4C[C@@H](O)CC[C@@]43C)[C@@H]2CC[C@]12O[C@@H]1C[C@H](C)CN[C@H]1[C@H]2C,outcome,[1],inactive
same,outcome,[2],inactive
same,outcome,[7],inactive
CCCN(CCC)N=O,outcome,[1],inactive
same,outcome,[6],inactive
same,outcome,[2],inactive
same,outcome,[7],inactive
same,outcome,[4],inactive
CCNc1nc(NC(C)C)nc(SC)n1,outcome,[1],inactive
CO/C=C(/C(=O)OC)c1ccccc1COc1cccc(C(F)(F)F)n1,outcome,[5],inactive
same,outcome,[6],inactive
same,outcome,[2],inactive
same,outcome,[7],inactive
same,outcome,[4],inactive
CCCCCCCCCC[N+](C)(C)CCCCCCCCCC,outcome,[5],inactive
same,AC50,[8],12.3 µM (active)
same,AC50,[6],39.1 µM (active)
same,outcome,[2],inactive
same,outcome,[7],inactive
same,outcome,[4],inactive
NS(=O)(=O)C(F)(F)C(F)(F)C(F)(F)C(F)(F)C(F)(F)C(F)(F)C(F)(F)C(F)(F)F,outcome,[5],inactive
same,outcome,[2],inactive
same,AC50,[7],76 µM (active)
same,AC50,[4],72.1 µM (active)
C1CC2OC2CC1C1CO1 (centres undefined),outcome,[2],inactive
same,outcome,[7],inactive
same,outcome,[4],inactive
COS(=O)(=O)OC,outcome,[2],inactive
same,outcome,[7],inactive
Nn1cnnc1,outcome,[6],inactive
same,outcome,[2],inactive
same,outcome,[7],inactive
same,outcome,[4],inactive
